Measured potencies and affinities stand elsewhere. Calls of active or inactive are those of the source. Cut-off not given; nearly all actives show IC50 up to about 0.91 µM.
The compounds below were run against Calcium-dependent protein kinase 4 (Plasmodium falciparum (isolate 3D7)) (UniProt Q8IBS5) (assay: PfCDPK4 kinase inhibitors, biochemical, TCAMS library (AID 1159588)). Conditions: recombinant PfCDPK4, Kinase-Glo ATP depletion luminescence.
Calcium-dependent protein kinase 4 (Plasmodium falciparum (isolate 3D7)), sequence (Q8IBS5 whole entry, looked up): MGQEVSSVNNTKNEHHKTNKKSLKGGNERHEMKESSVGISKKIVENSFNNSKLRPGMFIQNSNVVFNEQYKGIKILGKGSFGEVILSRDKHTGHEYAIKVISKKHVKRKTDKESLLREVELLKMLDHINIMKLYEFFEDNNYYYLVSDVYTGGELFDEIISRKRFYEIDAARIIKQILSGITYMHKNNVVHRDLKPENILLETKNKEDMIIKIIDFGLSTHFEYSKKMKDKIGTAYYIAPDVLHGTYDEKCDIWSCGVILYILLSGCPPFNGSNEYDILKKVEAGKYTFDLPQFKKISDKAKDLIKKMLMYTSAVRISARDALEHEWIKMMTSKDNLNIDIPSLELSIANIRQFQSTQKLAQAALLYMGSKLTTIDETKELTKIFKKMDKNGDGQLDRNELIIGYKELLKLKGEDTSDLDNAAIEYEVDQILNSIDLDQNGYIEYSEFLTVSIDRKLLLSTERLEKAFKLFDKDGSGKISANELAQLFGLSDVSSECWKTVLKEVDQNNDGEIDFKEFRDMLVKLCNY

outcome, inactive:
O=C(Nc1ccc2nccc(N3CCN4CCC[C@H]4C3)c2c1)c1ccc(Cl)c(Cl)c1
NC(=O)c1cccc(C(=O)Nc2cccc(-c3ccc(-c4nc5ccccc5[nH]4)s3)c2)c1
COc1ccc(CCNCCCCCCNCCc2ccc(-c3ccccc3)cc2)cc1OC
CC(ON1C(N)=NC(N)=NC1(C)C)c1ccccc1 (stereo not given)
CC(C)CCN1CCC(Oc2cccc(NC(=O)c3ccc(C(F)(F)F)cc3)c2)CC1
CCc1cn2c3c(cc(C(=O)N[C@@H](Cc4ccccc4)[C@H](O)CNC4CC4)cc13)N(CC)S(=O)(=O)CC2
Cc1cccc2[nH]c(-c3ccc(-c4cccc(NC(=O)C(C)CN(C)C)c4)s3)nc12 (stereo not given)
CCn1c(C(C)C)cc2c3c(N)nc(N)nc3ccc21
COc1ccc(NC(=O)Nc2cccc(-c3ccc(-c4nc5c(C)cccc5[nH]4)s3)c2)cc1
C=C(C)C1CC=C(CN2CCC(N3CCc4cc(NC(=O)c5cc(C)on5)ccc43)C2)CC1 (stereo not given)
O=C(Nc1ccccc1Cl)c1cc2ccccc2cc1O
CCCCN1CCN(Cc2cccc(NC(=O)c3ccc(Cl)c(Cl)c3)c2)CC1
c1cn(-c2ccc(CNc3nccc(Nc4ccc(OCCN5CCOCC5)cc4)n3)cc2)cn1
CCN(Cc1ccccc1)C1CCN(Cc2cc(Br)ccc2O)CC1
O=C(Nc1ccc(OC2CCN(Cc3ccc(F)cc3)CC2)c(Cl)c1)c1ccccc1
COc1ccccc1NC(=O)NC1CCN(CCCCCNC(=O)/C=C/c2ccc(Cl)c(Cl)c2)CC1
CCOC(=O)NC1=NC(C)(C)N(OCCCOc2ccc(C)cc2C)C(NC(=O)OCC)=N1
Cc1ccc2c(c1)c(-c1ccccc1)c(-c1ccccc1)n2CC(O)CN1CCN(CC=Cc2ccccc2)CC1 (stereo not given)
COc1ccc2nccc(NC(=O)C3(O)CCC(NCc4ccc5c(c4)NCCS5)CC3)c2n1 (stereo not given)
O=C(NCc1ccc(F)cc1)c1cnc(N2CCN(c3ccncc3)CC2)c(Cl)c1
CC1(C)N=C(N)N=C(N)N1OCCc1ccccc1
Cc1ccccc1C1CCN(C2CCC(NC(=O)c3cc4cc(C(C)C)ccc4[nH]3)CC2)CC1 (stereo not given)
O=C(NCC1CCN(Cc2cccc(C(F)(F)F)c2)C1)c1cc(-c2cccc(Cl)c2)cs1 (stereo not given)
COc1ccc(CCNCCCCCCNCCc2ccc(Cl)c3ccccc23)cc1OC
Cn1nccc1C(=O)NCCNCc1cccc(-c2csc(-c3nc4ccccc4[nH]3)c2)c1
c1ccc(COc2ccccc2COc2ccccc2-c2ccc3cccnc3n2)cc1
O=C(/C=C/c1ccc(Cl)c(Cl)c1)NCCCCCN1CCC(NC(=O)Nc2ccc(F)c(Cl)c2)CC1
CN(C)Cc1cccc2[nH]c(-c3csc(Cc4cc(Cl)ccc4OCc4ccccc4)n3)nc12
Cc1c(-c2cccc(C(C)(C)NC3CCN(Cc4ccccc4)CC3)c2)cnc(N)c1C
CCc1sc(N2CCN(C)CC2)nc1C(=O)Nc1ccc(F)cc1C(F)(F)F
Cc1cc(NN=Cc2cccc(Cl)c2)c2cc(F)ccc2n1
COc1cccc(C(=O)NCCc2cccc(Cl)c2)c1Oc1ccccc1
CCc1cccc(NC(=O)/C=C/c2ccc3c(c2)CN(C)CC3)c1
CC1CN(Cc2csc(Nc3ccccc3)n2)CC(C)O1 (stereo not given)
CCCCCCCCc1c(C)[nH]c(C)c(I)c1=O
CCc1cc2c3c(N)nc(N)nc3ccc2n1CC
Cc1cc(-c2ccc3c(c2)CCN(CCC2CCC(NC(=O)/C=C/c4cccc(Cl)c4)CC2)CC3)on1 (stereo not given)
CCCCCCc1cnc2nc(N)nc(N)c2c1C
N#Cc1ccc(NC(=O)NC2CCN(CCCCCNC(=O)/C=C/c3ccc(Cl)c(Cl)c3)CC2)cc1
CN1CCN(CCNc2c3ccccc3nc3c2ccc2ccccc23)CC1

— PubChem BioAssay
